Screening data deposited in PubChem BioAssay by National Center for Advancing Translational Sciences (NCATS).
KinaseGlo FLuc: Kinase-Glo luciferase inhibition (counter-screen); AID 1379; Kinase-Glo luciferase, ATP luminescence, 8 min; Potency, µM (doses to about 38.3 µM), without a hit: top-dose activity change, negative = inhibition, usual class: inhibitors; Q27757; 200,000 tested, 0.28% active; active = well fitted inhibition curve with a large enough effect; inconclusive = small, poorly fitted or top-dose-only effect; note: potency is the fitted concentration of half-maximal effect; nearly all actives have a fitted effect of over 60% in size
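Compound is pinned into ATP-containing buffer (10 uM ATP, imidazole pH 7.2, 7 mM MgCl2). Kinase-Glo luciferase reagent is then added. Light output is recorded following an 8-min room-temperature incubation.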
ALDH1A1 inh: inhibitors of human aldehyde dehydrogenase 1A1; Potency, µM (series often up to 75.3 µM), inactives show at the highest dose activity, negative = inhibition, hits mostly inhibitors; AID 1030; Purified ALDH1A1, NADH fluorescence, propionaldehyde substrate; 220,000 tested, 7.3% active; P00352;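 note: potency is the fitted concentration of half-maximal effect; plate controls were no enzyme wells and a reference inhibitor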
IMPase cell inh: cell-permeable inhibitors of inositol monophosphatase (IMPase) | P97697 | CHO-M1 cells, IP1 accumulation, HTRF TR-FRET ratio | inhibition (IP1 accumulation), % at 46.1 µM | 120,000 tested, under 10 active; active = well fitted curve in the direction sought with a large enough effect in the signal ratio, not every such curve was filed as active; inconclusive = small, poorly fitted or top-dose-only effect, or a change in a side signal; inactive = no such curve, though single readings can be large or run the other way; the % refers to the signal ratio;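 note: cells stimulated with carbachol in lithium chloride buffer; plate controls were DMSO basal wells for no effect and reference inhibitor wells for full effect; higher means more IMPase inhibition seen as more IP1 and lower FRET ratio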
Target sequence (P97697 whole entry, looked up): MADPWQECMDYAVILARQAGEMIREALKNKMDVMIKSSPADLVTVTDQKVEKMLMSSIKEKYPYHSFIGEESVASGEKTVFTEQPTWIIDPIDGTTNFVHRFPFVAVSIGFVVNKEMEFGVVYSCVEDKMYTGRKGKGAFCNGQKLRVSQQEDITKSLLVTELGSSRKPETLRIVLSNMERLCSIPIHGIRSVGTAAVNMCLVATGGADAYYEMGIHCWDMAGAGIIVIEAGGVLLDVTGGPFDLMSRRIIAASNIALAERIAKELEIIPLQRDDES
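Elevated IP1 in lysates lowers TR-FRET signal (665/620 ratio and 620 channel reported). Cells were CHO-M1, given carbachol (50 uM as added) plus 50mM LiCl, pH 7.4, 30 min, 37C; compounds titrated up to 46 uM; AC50 by Hill equation.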
PNC assembly inh: blocks assembly of the perinucleolar compartment | PC3M PTB-GFP, PNC prevalence imaging, 16 h; hits give low values | activity change (PNC), negative = inhibition, % at 10 µM | 140,000 tested, 3.1% active | AID 2417;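 active = readout at or below -70, meaning at least 70% loss of cells showing the perinucleolar compartment, a nuclear body marking cancer cells; inconclusive = readout between -30 and a set limit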;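 note: plate controls were DMSO wells for no effect and camptothecin positive control wells for full effect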
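Read-out is percentage of cells bearing a perinucleolar compartment, from automated 20x imaging of fixed, Hoechst-stained PC3M PTB-GFP cells. Cells were seeded 4 h, then exposed 16 h to compound (23 nl of library stock) in duplicate plates.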
LMNA splice mod: changes lamin A minigene splicing in HeLa cells; 200,000 tested, 0.01% active; Potency, µM (highest dose often 46.1 µM), inactives show at the highest dose ratio change, negative = inhibition, usual class: inhibitors; HeLa LMNA splicing GFP/RFP minigene ratio, 48 h; active = well fitted inhibition curve with a large enough effect in the signal ratio, with a control signal flat, not every such curve was filed as active; inconclusive = small, poorly fitted or top-dose-only effect, or effect the other way, or a change in a side signal; the % refers to the signal ratio; note: potency is the fitted concentration of half-maximal effect
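Read-out is the ratio of GFP to DsRed2 object intensity, acquired by 488 nm laser-scanning cytometry on HeLa lamin A-EGFP minigene reporter cells. Compound incubation 48 hrs at 37 °C in Opti-MEM with 2% FBS; DMSO 0.5% final.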
HPGD block: HPGD (human) dehydrogenase inhibition | P15428 | purified HPGD, NADH fluorescence kinetic, PGE2 substrate | Potency, µM, inactives show top-dose activity change, negative = inhibition, hits mostly inhibitors | 150,000 tested, 4.3% active | AID 894; note: potency is the fitted concentration of half-maximal effect
Target sequence (P15428 whole entry, looked up): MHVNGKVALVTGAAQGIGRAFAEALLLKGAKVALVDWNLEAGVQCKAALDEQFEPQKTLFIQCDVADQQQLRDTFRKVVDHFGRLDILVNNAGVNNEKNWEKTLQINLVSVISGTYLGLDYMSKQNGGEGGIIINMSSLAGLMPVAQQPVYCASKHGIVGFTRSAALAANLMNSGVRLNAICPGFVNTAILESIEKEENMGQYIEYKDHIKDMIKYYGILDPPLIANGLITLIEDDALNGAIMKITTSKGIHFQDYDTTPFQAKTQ
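20 nM HPGD preincubated 15 min at room temperature with compound in 50 mM Tris-HCl pH 8, 0.01% Tween 20. Started with 1 mM NAD+ and 30 uM prostaglandin E2; NADH fluorescence (360/450 nm) read 5 times over 30-s intervals, last minus first.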
Active calls of the source: *; ? = inconclusive; / = not tested or not shown; [ ] = another dose, or the depositor's remark. In the library only some 10% were active in any assay of this set; here they are far more common. Unless noted, calls come from the whole dose curve; as a rule, active = well fitted inhibition curve with a large enough effect (not every such curve was filed as active); inconclusive = small, poorly fitted or top-dose-only effect, or another doubt; inactive = no such curve, though single readings can be large or run the other way. Unless noted, % is set by controls: 0 for no effect and ±100 for the full control effect.

SMILES | KinaseGlo FLuc | ALDH1A1 inh | IMPase cell inh | PNC assembly inh | LMNA splice mod | HPGD block
O=C(CCCCl)NC(=S)Nc1cc(C(F)(F)F)ccc1N1CCOCC1 | 0% | -5% | / | 1 | ? | -9%
Cc1ccc(SCC(=O)NCCCN2CCOCC2)cc1 | -1% | 8% | -4 | ? | 10% | 6%
O=C(NC(=S)Nc1nc(-c2ccccc2)cs1)c1cccnc1 | -1% | 8.9µM* | / | / | / | /
Cc1ccc2cc(CN(CC3CCCO3)C(=S)NCc3ccco3)c(=O)[nH]c2c1 (stereo not given) | -6% | 3.5µM* | / | / | ? | /
Cc1cc([C@](C)(N)C(=O)O)ccc1P(=O)(O)O | -1% | -3% | -4 | / | / | -5%
COc1cc(/C=C/C(=O)N2CCCCC2=O)cc(OC)c1OC | 2% | ? | 3 | / | / | -7%
Cc1c(C(=O)N2CCC(C)CC2)c(S(=O)(=O)Nc2ccc(OC(F)(F)F)cc2)c(C)n1C | / | / | / | / | 6%[46 µM] | /
Cc1c(Cc2ccccc2)sc(/N=C/c2c(O)ccc3ccccc23)c1C(N)=O | 0% | ? | / | ? | ? | ?
COc1ccc(Cn2c(NCC(C)C)nc3c2c(=O)n(C)c(=O)n3C)cc1 | / | / | 2 | / | / | /
C=CCN1C(=O)C(O)(CC(=O)c2ccccc2)c2ccccc21 (stereo not given) | -1% | 3.5µM* | -1 | -4 | -1% | -2%
O=C1C(Nc2ccccc2)=C/C(=N/S(=O)(=O)c2cccs2)c2ccccc21 | ? | ? | / | -81* | ? | -11%
Cc1ccc(CNC(=O)C2CCN(S(=O)(=O)c3cn(C)cn3)CC2)cc1 | / | / | / | / | 8%[46 µM] | /
NNC(=O)c1ccc(COc2ccc3c(c2)CCC3)cc1 | -2% | 7.9µM* | -10 | ? | -10% | -17%
O=C1CC2(CCCC2)CC(=O)N1CCNC[C@H]1COc2ccccc2O1 | 1% | ? | 1 | / | / | -1%
CCOc1ccc(C2C(C#N)=C(N)Oc3cc(C)oc(=O)c32)cc1 (stereo not given) | -5% | 8.9µM* | / | / | 0%[46 µM] | /
COc1ccc(NC(=O)c2sc(=S)[nH]c2N)cc1 | -1% | 10µM* | 20 | 14 | 10% | 28µM*
O=C1CCCC=C1[C@@H](O)C1CCCCC1 | / | 5%[13.5 µM] | / | / | / | /
CC(C)c1ccc2c(c1)-c1ccccc1S(=O)(=O)N2CC(=O)N1CCCCC1 | / | / | / | / | -6%[46 µM] | /
CCOc1ccccc1C1CC(=O)Nc2cc3c(cc21)OCCO3 (stereo not given) | 16% | -9% | 6 | -86* | -9% | -22%
O=C(COc1ccccc1)NCC(=O)N/N=C/c1cccs1 | 1% | 22µM* | -26 | -7 | 3% | -18%
Cc1ccc(O)c(C(=O)c2cnc3c(c2)c(-c2ccc(F)cc2)c(C#N)c(=O)n3C)c1 | 0% | -4% | / | / | 12%[46 µM] | /
CCN1C(C)=C(C(=O)OC)C(c2ccccc2)N2C(=O)[C@](O)(C(=O)OC)C(c3ccccc3)C(C(C)=O)=C12 (stereo not given in full) | / | 5%[13.5 µM] | / | / | / | /
Cc1ccc(CSCCNC(=O)c2ccc(C)cc2)cc1 | 0% | ? | / | / | ? | /
COc1ccc(OC2C=CC(C#Cc3ccc(C(C)(C)C)cc3)OC2CO)cc1 (stereo not given) | / | -11%[13.5 µM] | / | / | / | /
Cc1cc(Cl)ccc1OCC(=O)N1CCN(c2ncccn2)CC1 | 1% | -11% | / | / | ? | /
SMILES | KinaseGlo FLuc | ALDH1A1 inh | IMPase cell inh | PNC assembly inh | LMNA splice mod | HPGD block
CCC(C)C(NC(=O)OC(C)(C)C)C(=O)NC(Cc1ccccc1)C(=O)OC (stereo not given) | -3% | 12% | -2 | ? | 1% | -1%
Cc1cccc(NC2SC(=O)N(c3ccccc3)C2=O)c1 (stereo not given) | 2% | 1.3µM* | 12 | 11 | -8% | -5%
COc1ccc2[nH]c(C)c(CCN(Cc3cccs3)C(=S)Nc3ccccc3)c2c1 | -4% | ? | 10 | -9 | ? | -7%
S=c1[nH]nc(C2CCCCC2)n1/N=C/c1ccccn1 | 0% | 3.5µM* | / | / | / | /
CCCCCCCN(C(=O)CCl)c1cccc(C)c1 | 2% | 0.22µM* | 13 | 16 | -14% | -26%
COC(=O)[C@]1(C)CCC(c2ccc(C)cc2)=C(CC(=O)O)C1 | -3%[7.66 µM] | -5%[13.5 µM] | / | / | / | -7%
CCOC(=O)C1Cn2c(nc3c(c2=O)C(C)(C)Cc2ccccc2-3)S1 (stereo not given) | -2% | ? | 8 | -22 | -6% | ?
CCc1ccc(NC(=O)C(=O)NCCc2csc(-c3cccc(F)c3)n2)cc1 | / | / | / | / | 12%[46 µM] | /
CCN(CC)c1ccc(CNS(=O)(=O)c2cc3c(cc2C)NC(=O)CO3)cc1 | / | / | / | / | -18%[46 µM] | /
O=C(CCC1N=C2c3ccccc3N=C(SCc3cccc(F)c3)N2C1=O)NCc1ccc(F)cc1 (stereo not given) | / | / | / | / | -4%[46 µM] | /
O=C(O)C1CC=CCC1C(=O)Nc1cccc(Cl)c1 (stereo not given) | 1% | 18µM* | -8 | 65 | 4% | -29%
O=C(CCC(=O)c1cccs1)Nc1ccccc1F | 11% | 2% | 3 | 21 | -2% | -21%
Brc1ccc(CNCCCSc2nnnn2-c2ccccc2)cc1 | / | / | / | / | -14%[46 µM] | /
COc1cccc(NC(=O)NC2(C(F)(F)F)Oc3ccccc3O2)c1 | 2% | 35µM* | -2 | ? | ? | -27%
Cc1cc(-c2csc(NCc3ccccc3)n2)c(C)n1C | -7% | 20µM* | / | / | -8%[46 µM] | /
